The text below walks through data of PubChem BioAssay (Tox21).

Assay [1] concerns the target Thyrotropin receptor (Homo sapiens) (UniProt P16473). In words: qHTS assay to identify small molecule antagonists of the thyroid stimulating hormone receptor (TSHR) signaling pathway (AID 1259385; calls by dose curve; note: nearly all actives have a fitted effect of over 20% in size). Summed up: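 Antagonist mode: compound-treated TSHR-expressing HEK293 cells were stimulated with 1.5 ng/mL TSH (final) in presence of Ro20-1724 for 30 min at RT. HTRF cAMP detection after 1 h; each compound tested at 15 concentrations, triplicate.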
(In general: Quantitative high-throughput screening tests each substance at several concentrations.)

Assay [2] in a line: qHTS assay to identify small molecule agonists of the estrogen receptor alpha (ER-alpha) signaling pathway in the presence of an antagonist - cell viability counter screen (AID 1259386).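 Note: series mostly up to about 92 µM; cells exposed to compounds for 22 h at 37 °C before the viability read; nearly all actives have a fitted effect of over 30% in size.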 Summed up:
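Cell viability in VM7Luc4E2 cells (endogenous full-length ER-alpha) measured by CellTiter-Fluor fluorescence in the same wells as the luciferase screen. Cells pre-cultured 5 days in charcoal-stripped serum, then treated 22 h with compounds at 15 concentrations plus 10.0nM ICI-182,780.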

Assay [3] has as its target Progesterone receptor (Homo sapiens) (UniProt P06401). Kind of assay: qHTS assay to identify small molecule agonists of the progesterone receptor (PR) signaling pathway (AID 1346784; calls by dose curve; note: nearly all actives have a fitted effect of over 30% in size; note: potency is the fitted concentration of half-maximal effect). Summed up:
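Agonist qHTS: compounds pinned onto 3,000 PR-UAS-bla HEK 293T cells per well in charcoal-stripped serum medium, 16hr at 37C, then beta-lactamase activity measured by LiveBLAzer FRET fluorescence after 2 hours at room temperature.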

For assay [4] the target is unchanged. In words: qHTS assay to identify small molecule antagonists of the progesterone receptor (PR) signaling pathway (AID 1346795; active = well fitted inhibition curve with a large enough effect in the signal ratio in the repeat runs, not every such curve was filed as active; the % refers to the signal ratio). Summed up:
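Antagonist mode with agonist R5020 at 1 nM final and 16 hr incubation at 37C. Reporter was beta-lactamase driven by UAS in HEK293T (PR-UAS-bla), 2% charcoal-stripped serum; signal from LiveBLAzer FRET substrate, 2 hr at room temperature.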

Assay [5] in a line: qHTS assay to identify small molecule antagonists of the progesterone receptor (PR) signaling pathway - cell viability counter screen (AID 1346798). Note: series mostly up to about 92 µM; nearly all actives have a fitted effect of over 50% in size. Summed up: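 Cytotoxicity read as CellTiter-Glo luminescence (30 min, room temperature) in the same wells as the beta-lactamase readout. HEK293T PR-UAS-bla cells in charcoal-stripped 2% FBS received compound and R5020, then 16 h at 37C, 5% CO2.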

Assay [6] in a line: qHTS assay to identify small molecule antagonists of the TGF-beta/Smad signaling pathway - cell viability counter screen (AID 1346824). Note: nearly all actives have a fitted effect of over 50% in size. Summed up: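 Cytotoxicity counter-screen run in the same wells as the beta-lactamase Smad reporter read: CellTiter-Glo luminescence after 30 min at room temperature. HEK 293T SBE-bla cells had 5 hr compound exposure at 37 C with TGF-beta1 (0.25 ng/mL stock).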

Assay [7] in a line: qHTS assay to identify small molecule agonists of the TGF-beta/Smad signaling pathway - cell viability counter screen (AID 1346829). Note: top concentration of the series differs between compounds; nearly all actives have a fitted effect of over 45% in size. Summed up: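 Luminescence from CellTiter-Glo, read after a 30 min room-temperature incubation, gives cell viability of SBE-bla HEK 293T cells treated 5 hr with compounds at 37 C.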
Assay [8] is described as follows: qHTS assay to identify small molecule agonists of the TGF-beta/Smad signaling pathway (AID 1346859; active = well fitted activation curve with a large enough effect in the signal ratio in the repeat runs, not every such curve was filed as active; the % refers to the signal ratio; note: series mostly up to about 77 µM). Summed up:
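Fluorescence (ex 405 nm; em 460 and 530 nm) was read 2 h after LiveBLAzer FRET substrate at RT. The preceding compound treatment of overnight-plated SBE-bla HEK293T cells lasted 5 h at 37 C.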

Assay [9] concerns the target Thyrotropin-releasing hormone receptor (Homo sapiens) (UniProt P34981). In words: qHTS assay to identify small molecule antagonists of the thyrotropin-releasing hormone receptor (TRHR) signaling pathway (AID 1346877; active = well fitted inhibition curve with a large enough effect in the repeat runs, not every such curve was filed as active; note: series mostly up to about 51 µM). Summed up:
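TRHR-expressing HEK293 cells loaded with calcium dye for 2 h at 37 C; compounds pre-incubated 5 min at room temperature before TRH challenge at 1 nM final. Intracellular calcium fluorescence read kinetically for 3 min; 15 concentrations in triplicate.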

For assay [10] the target is unchanged. Kind of assay: qHTS assay to identify small molecule agonists of the thyrotropin-releasing hormone receptor (TRHR) signaling pathway (AID 1346891; calls by dose curve; note: series mostly up to about 58 µM). Summed up: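 Agonist-mode intracellular calcium readout: kinetic fluorescence over 3 min at 1 s intervals after compound addition to TRHR-HEK293 cells (18 h seeded, 2 h dye-loaded at 37 C). Fifteen concentrations, triplicates.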

Assay [11] in a line: Human pregnane X receptor (PXR) small molecule agonists, qHTS cell viability counter screen (AID 1346977). Note: nearly all actives have a fitted effect of over 50% in size. Summed up:
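Same-well viability read: CellTiter-Fluor added after 23 hr compound exposure, fluorescence measured 1 hr later. Cells were PXR-Luc HepG2 seeded at 2,000/well in 5% charcoal-stripped FBS medium, rested 5 hr before dosing at 37 C.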

Assay [12] is described as follows: Caspase-3/7 induction in HepG2 cells by small molecules, qHTS assay (AID 1346978). Note: nearly all actives have a fitted effect of over 15% in size. Summed up: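 Caspase-3/7 induction was measured by Caspase-Glo 3/7 luminescence (30 min, room temperature) after a 17 hr compound exposure of wild-type HepG2 cells seeded at 2,000 per well and pre-incubated 5 hr.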
Assay [13] can be described thus: Caspase-3/7 induction in CHO-K1 cells by small molecules, qHTS cell viability counter screen (AID 1346979). Note: nearly all actives have a fitted effect of over 35% in size. Summed up: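 Cytotoxicity counter screen: CellTiter-Fluor added to compound-treated wild-type CHO-K1 cells at 16 h (37C, 5% CO2), fluorescence measured 1 h later; same wells as caspase-3/7 measurement.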
Assay [14] is described as follows: Caspase-3/7 induction in CHO-K1 cells by small molecules, qHTS assay (AID 1346980). Note: nearly all actives have a fitted effect of over 15% in size. Summed up:
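Luminescent Caspase-Glo 3/7 read (30min, room temperature) quantified apoptosis induction. Cells were wild-type CHO-K1, treated with compound for 17hr at 37 C and 5% CO2.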

A short description of assay [15]: Caspase-3/7 induction in HepG2 cells by small molecules, qHTS cell viability counter screen (AID 1346981). Note: series mostly up to about 92 µM; nearly all actives have a fitted effect of over 30% in size. Summed up:
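Wild-type HepG2 cells, 2,000/well, settled 5 hr at 37 C, 5% CO2 before compound addition. Viability read by CellTiter-Fluor fluorescence, reagent added after 16 hr compound exposure, then 1 hr at 37C, in the same wells as the caspase read.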

Assay [16] addresses Nuclear receptor subfamily 1 group I member 2 (Homo sapiens) (UniProt O75469). In words: Human pregnane X receptor (PXR) small molecule agonists, qHTS assay (AID 1346982). Note: nearly all actives have a fitted effect of over 35% in size. Note: potency is the fitted concentration of half-maximal effect. Summed up: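 PXR-Luc HepG2 reporter cells (CYP3A4-driven luciferase) in 5% charcoal-stripped FBS medium, plated 5 h before compound addition, then treated 24 h at 37C. Luciferase read by ONE-Glo luminescence after 30 min at room temperature.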

Assay [17] in a line: qHTS assay to identify small molecule agonists of the progesterone receptor (PR) signaling pathway - cell viability counter screen (AID 1346799; calls by dose curve; note: nearly all actives have a fitted effect of over 45% in size). Summed up:
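Cytotoxicity measured by CellTiter-Glo luminescence (30 min, RT) in the same wells as the PR beta-lactamase agonist read. Those HEK293T cells had 16 h compound treatment at 37 C in 2% charcoal-stripped FBS medium.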

Unmarked numbers belong to inactive results. Records with an inconclusive call do not appear. Active and inactive are the calls of the source. Unless noted, calls come from the whole dose curve; as a rule, active = well fitted curve in the direction sought with a large enough effect in the repeat runs; inconclusive = weak or mixed curves; inactive = no such curve, though single readings can be large; an effect the other way counts as inactive or inconclusive.
% is set by controls: 0 for no effect and ±100 for the full control effect.

Chain of Thyrotropin-releasing hormone receptor (Homo sapiens) (P34981 whole entry, looked up): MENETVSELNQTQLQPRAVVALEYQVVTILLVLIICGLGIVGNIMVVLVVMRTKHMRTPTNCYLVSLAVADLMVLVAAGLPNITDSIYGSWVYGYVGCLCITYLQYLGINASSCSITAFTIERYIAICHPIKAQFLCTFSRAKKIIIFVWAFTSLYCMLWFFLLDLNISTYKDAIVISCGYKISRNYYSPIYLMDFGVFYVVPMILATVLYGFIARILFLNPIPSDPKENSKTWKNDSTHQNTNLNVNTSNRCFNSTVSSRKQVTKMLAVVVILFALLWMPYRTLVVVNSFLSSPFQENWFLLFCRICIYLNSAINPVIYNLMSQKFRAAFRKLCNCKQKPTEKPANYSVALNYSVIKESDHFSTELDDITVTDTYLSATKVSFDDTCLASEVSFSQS
Chain of Thyrotropin receptor (Homo sapiens) (P16473 whole entry, looked up): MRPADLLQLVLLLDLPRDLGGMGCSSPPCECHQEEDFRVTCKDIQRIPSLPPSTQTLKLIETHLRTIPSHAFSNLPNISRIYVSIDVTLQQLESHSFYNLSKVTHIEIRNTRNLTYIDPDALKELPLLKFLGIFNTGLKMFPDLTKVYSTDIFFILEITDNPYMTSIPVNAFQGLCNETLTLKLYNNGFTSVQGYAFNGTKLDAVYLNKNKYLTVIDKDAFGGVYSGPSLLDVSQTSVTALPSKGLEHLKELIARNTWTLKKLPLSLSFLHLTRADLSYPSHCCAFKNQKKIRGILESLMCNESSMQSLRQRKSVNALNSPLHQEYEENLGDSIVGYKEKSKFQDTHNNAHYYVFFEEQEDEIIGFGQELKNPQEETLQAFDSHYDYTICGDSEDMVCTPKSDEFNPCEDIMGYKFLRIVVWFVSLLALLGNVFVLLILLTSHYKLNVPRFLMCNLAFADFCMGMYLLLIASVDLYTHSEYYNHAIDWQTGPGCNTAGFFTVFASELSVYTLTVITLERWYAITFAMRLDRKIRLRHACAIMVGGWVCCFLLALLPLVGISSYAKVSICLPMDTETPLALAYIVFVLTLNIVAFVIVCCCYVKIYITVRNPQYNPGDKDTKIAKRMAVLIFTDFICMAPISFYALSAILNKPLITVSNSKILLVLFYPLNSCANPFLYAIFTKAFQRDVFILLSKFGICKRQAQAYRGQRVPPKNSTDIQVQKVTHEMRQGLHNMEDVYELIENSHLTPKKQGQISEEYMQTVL
Chain of Progesterone receptor (Homo sapiens) (P06401 whole entry, looked up): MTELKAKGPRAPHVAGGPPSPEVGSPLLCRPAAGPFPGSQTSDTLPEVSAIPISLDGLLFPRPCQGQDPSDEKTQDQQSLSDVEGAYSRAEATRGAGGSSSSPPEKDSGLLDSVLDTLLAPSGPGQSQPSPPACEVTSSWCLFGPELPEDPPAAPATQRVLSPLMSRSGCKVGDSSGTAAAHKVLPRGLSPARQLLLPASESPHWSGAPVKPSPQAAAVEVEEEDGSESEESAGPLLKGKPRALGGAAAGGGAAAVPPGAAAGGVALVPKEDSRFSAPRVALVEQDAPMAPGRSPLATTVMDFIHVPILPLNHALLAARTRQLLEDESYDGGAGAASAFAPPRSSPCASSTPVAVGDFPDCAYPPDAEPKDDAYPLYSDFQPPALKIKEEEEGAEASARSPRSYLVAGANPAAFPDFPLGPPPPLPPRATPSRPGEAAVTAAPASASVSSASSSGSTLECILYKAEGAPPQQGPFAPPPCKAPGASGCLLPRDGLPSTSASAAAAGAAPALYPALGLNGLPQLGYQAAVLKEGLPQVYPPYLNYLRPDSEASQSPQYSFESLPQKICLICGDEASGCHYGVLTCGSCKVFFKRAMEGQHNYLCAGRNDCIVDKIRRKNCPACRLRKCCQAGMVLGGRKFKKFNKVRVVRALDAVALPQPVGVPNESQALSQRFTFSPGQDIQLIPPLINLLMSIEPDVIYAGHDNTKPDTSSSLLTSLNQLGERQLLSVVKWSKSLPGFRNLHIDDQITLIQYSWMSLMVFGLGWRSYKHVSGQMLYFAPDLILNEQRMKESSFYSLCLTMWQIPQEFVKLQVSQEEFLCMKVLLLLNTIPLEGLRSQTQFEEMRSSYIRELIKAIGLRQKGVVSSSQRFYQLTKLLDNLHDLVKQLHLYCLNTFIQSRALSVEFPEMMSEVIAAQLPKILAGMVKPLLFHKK
Chain of Nuclear receptor subfamily 1 group I member 2 (Homo sapiens) (O75469 whole entry, looked up): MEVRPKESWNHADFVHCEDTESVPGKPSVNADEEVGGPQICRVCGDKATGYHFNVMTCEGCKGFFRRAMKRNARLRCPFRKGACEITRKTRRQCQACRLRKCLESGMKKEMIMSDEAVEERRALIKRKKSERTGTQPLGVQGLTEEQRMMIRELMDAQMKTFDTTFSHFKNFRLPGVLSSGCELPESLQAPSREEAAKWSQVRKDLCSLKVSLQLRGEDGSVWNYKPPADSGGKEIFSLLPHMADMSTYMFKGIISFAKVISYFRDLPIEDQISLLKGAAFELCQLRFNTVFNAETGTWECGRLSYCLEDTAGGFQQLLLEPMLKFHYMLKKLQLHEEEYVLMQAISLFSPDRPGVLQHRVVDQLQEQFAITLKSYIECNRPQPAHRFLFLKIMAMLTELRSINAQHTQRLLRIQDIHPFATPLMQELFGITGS

With `FC(F)(F)C(F)(F)C(F)(F)C(F)(F)C(F)(F)C(F)(F)C(F)(F)C(F)(F)C(F)(F)C(F)(F)F`, the activity change, negative = inhibition in assay [1] was -3.91% [at 8.39 µM]; in assay [4] it was 0.137% [at 8.39 µM]. Also, the activity change, negative = cytotoxicity in [2] is 4.74% [at 8.39 µM]; in [5] it was 3.97% [at 8.39 µM]; in assay [7] it was 13.6% [at 6.97 µM]; in [11] it was 1.13% [at 8.39 µM]; in [13] it was 7.28% [at 8.39 µM]; in assay [15], 5.96% [at 8.39 µM]. The activation was 2.84% [at 8.39 µM] in assay [3], 2.81% [at 6.97 µM] in assay [8], 0.116% [at 5.23 µM] in assay [10] and -1.65% [at 8.39 µM] in assay [16]. Further, the viability change, negative = cytotoxic in assay [6] is -11.6% [at 6.97 µM]. For the same molecule, in assay [9], the activity, negative = inhibition is 0.552% [at 4.65 µM]. Also, the caspase activation in [12] is -0.76% [at 8.39 µM]. In addition, the caspase-3/7 activation in assay [14] was -0.497% [at 8.39 µM].

In the case of `Oc1cc(O)c2c(c1)O[C@H](c1ccc(O)c(O)c1)[C@H](O)C2`, the Potency entry in assay [1], in [3], in [4], in [5], in assay [17] and in assay [11] was “inactive” each time. Moreover, the Potency result in assay [13] and in [16] was “inactive” each time. Further, the result in [2], in assay [7], in [8], in assay [12], in [14] and in assay [15] was inactive.

As for `CCO[Si](C)(OCC)OCC`, the Potency result in [1], in [3], in assay [4], in [17], in assay [11] and in assay [13] was “inactive” throughout. The Potency entry in [16] is “inactive”. Also, the outcome in assay [2], in assay [6], in [7], in assay [8], in assay [9] and in assay [10] was inactive. The molecule was called inactive in [12], in assay [14] and in assay [15].

On to `O=Cc1ccccc1[N+](=O)[O-]`, for which the Potency result in assay [1], in assay [3], in assay [4], in [5], in [11] and in [13] was “inactive” in each case. The Potency result in [16] is “inactive”. Also, the result in assay [2], in assay [6], in [7], in assay [8], in assay [12] and in [14] was inactive. Further, in [15], the outcome was inactive.

Turning to `CC(C)(O)Cc1ccccc1`, the Potency result in assay [1], in [3], in [4], in [5], in [11] and in [13] was “inactive” each time. Also, in [16], the Potency entry is “inactive”. The result in assay [2], in assay [6], in assay [7], in assay [8], in assay [9] and in [10] was inactive. For the same molecule, the molecule was classed as inactive in assay [12], in assay [14] and in [15].

With `Oc1ccc2c(c1)OC[C@@H](N1CCC(O)(c3ccc(F)cc3)CC1)[C@H]2O`, the Potency entry in assay [1], in assay [3], in assay [5], in assay [17], in assay [11] and in assay [13] was “inactive” in each case. In addition, the outcome in assay [2], in assay [6], in assay [7], in [8], in [9] and in assay [10] was inactive. Further, the call in assay [12], in [14] and in [15] was inactive. Also, the Potency in assay [16] is 11.9 µM (active).

For the molecule `CCC(=O)c1cccc(Cl)c1`, the Potency entry in assay [1], in assay [4], in [11], in assay [13] and in [16] was “inactive” in each case. In addition, the result in [2], in assay [6], in assay [7], in [8], in assay [9] and in assay [10] was inactive. The molecule was classed as inactive in [12], in assay [14] and in [15]. For the same molecule, the Potency in assay [3] is 1.97 µM (active).
